According to the supplement of paper PMC10338343:
± gives the standard deviation.

Test system: MILI (PIWIL2) piRISC loaded with L1MC piRNA (26 nt)
Test: pre-steady-state target cleavage rate (min^-1); guide: L1MC piRNA 5'p-UAACUAAAUACUAUGCAAGCUGUAGG; MIWI and MILI are mouse PIWI proteins and EfPiwi is from a freshwater sponge; tags in brackets are library labels; higher = faster piRNA-guided slicing of the target
Outline: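 The method was Cleave-'n-Seq, in which uncleaved targets from a transcribed, DNA-blocked target RNA library were sequenced after exposure to active affinity-purified piRISC carrying one synthetic guide, with or without GTSF1 partner protein. Reactions contained 0.1 nM library, 1 nM piRISC and, where present, 500 nM GTSF1 in HEPES–potassium acetate buffer at 33 °C for 0–8 or 0–960 min. Reads were normalised to depth and to weakly complementary targets, three trials were pooled, and k3 was capped at 0.0001 min^-1. The pre-steady-state cleavage rate came from a burst-and-steady-state fit.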

[1] = auxiliary factor: 500 nM mouse GTSF1
[2] = auxiliary factor: none (no GTSF1)

| Sequence | pre-steady-state target cleavage rate [1] | pre-steady-state target cleavage rate [2] |
| --- | --- | --- |
| UCCUGCUACAGCUUGCAUAGAUUUUAGUUA | 0.0475 ± 0.0083 | – |
| UCCUGGAUGUCGAACGAUCAGUAUUUAGUUA | < 0.0001 | – |
| UCCUGGAUGUGCUUGCAUAGUAUUUUCUUA | 0.00861 ± 0.005 | – |
| UCCUGGAUGUCCUUGCAUAGUUAUUAGUUA | 0.00901 ± 0.004 | – |
| UCCUGGUACAGCUUGCAUAGGUAUUUAGUUA | 0.0078 ± 0.0065 | 0.00574 ± 0.0037 |
| UCCUGGAUGAGGUUGCAUAGUAUAUAGUUA | 0.163 ± 0.04 | 0.00623 ± 0.0021 |
| UCCUGGAUGUGGUUGCAUAGAAUUUAGUUA | 0.0151 ± 0.0063 | 0.00318 ± 0.0028 |
| UCCUGGAUGUCGUUGCUUAGUAUUUAGUAA | 0.0495 ± 0.02 | 0.00388 ± 0.0022 |
| UCCUGGAUCAGCUUGCAUAGUAUAUAGAAA | 0.115 ± 0.03 | – |
| UCCUGGAACAGCUUGCAUAGUUAUUUAGUUA | 0.0126 ± 0.0059 | 0.00339 ± 0.0029 |
| UCCUGGAUGUGCUUGCAUAGUAUUUAAUUA | 0.0357 ± 0.011 | 0.00315 ± 0.003 |
| UCCUGGAUGAGGAAGCAUAGUAUUUAGUUA | 0.0519 ± 0.012 | 0.00494 ± 0.0027 |
| UCCUGGAUGUGCUUGCAUAGUAUUCUAGUUA | 0.193 ± 0.045 | 0.00428 ± 0.0034 |
| UCCUGGAACAGCUUGCAUAGUUUUUUCAAA | 0.00594 ± 0.0037 | – |
| UCCUGGAUGUGCUUGCAAAGUAUAUAGUUA | 0.0264 ± 0.0072 | 0.00311 ± 0.0024 |
| UCCUGGAUGUGGAAGCAUAGUAUUUAGUUA | 0.026 ± 0.0048 | 0.00344 ± 0.0029 |
| UCCUGGAUGUCCUAGCAUAGUAUUUAGUUA | 0.0817 ± 0.015 | 0.00379 ± 0.002 |
| UCCUGGUUCAGCUUGCAUAGUAUUUACUUA | 0.0561 ± 0.02 | – |
| UCCUGGAUGUGCUUGCAAUGUAUUUAGUUA | 0.0104 ± 0.005 | 0.0111 ± 0.0028 |
| UCCUGGUACAGCUUGCUAUGUAUUUAGUUA | 0.0246 ± 0.0085 | 0.00465 ± 0.0027 |
| UCCUGGAUGAGCUUGCAAAGUAUUUAGUAA | 0.085 ± 0.015 | 0.00635 ± 0.0025 |
| UCCUGGAUCAGCUUGCAUGGUAUUUAGUUA | 0.285 ± 0.025 | 0.011 ± 0.0027 |
| UCCUGGAUGUCGUUGCAUAGUAUGUUAGUUA | 0.203 ± 0.042 | 0.00861 ± 0.0031 |

| Sequence | pre-steady-state target cleavage rate [1] | pre-steady-state target cleavage rate [2] |
| --- | --- | --- |
| UCCUGGAUGUCGAACGAUAGUAUUUACAUA | – | < 0.0001 |
| UCCUGCUACAGCUUGCAUAGUAUCUAGUUA | 0.265 ± 0.033 | 0.00553 ± 0.0025 |
| UCCUGGUACAGCUUGCAUAGUAUUAUGAAA | 0.00782 ± 0.0056 | – |
| UCCUGGAUGUGCUGUGCAUAGUAUUUAGUUA | 0.131 ± 0.015 | 0.00886 ± 0.004 |
| UCCUCCUACAGGAAGCAUAGUAUUUAGAAA | 0.107 ± 0.017 | – |
| UCCUGCUACAGCUUCGUUAGUAUUUAGUUA | 0.239 ± 0.022 | 0.00333 ± 0.0027 |
| UCCUGGUACAGCUUCGUUAGUAUUUAGAAA | – | < 0.0001 |
| UCCUGGUACAGCUUGCAGUAGUAUUUAGUUA | 0.00495 ± 0.0037 | – |
| UCCUGGAUGUGCAUGCAUAGUUUUUAGUUA | 0.01 ± 0.0069 | 0.00641 ± 0.003 |
| UCCUGGAUGAGCUUGCAUAGUAUUUUCAAA | 0.00959 ± 0.0061 | – |
| UCCUCCUACAGCUUGCAUAGUAUUCUAGUUA | 0.316 ± 0.039 | 0.00537 ± 0.0026 |
| UCCUGGAUGACCUUGCAUAGAAUUUAGUUA | 0.023 ± 0.012 | – |
| UCCUGGAUCAGCUUGCAAAGUAAUUAGUUA | 0.0974 ± 0.011 | 0.00502 ± 0.0023 |
| UCCUGGAUGAGGUUGCAAAGUAUUUAGUUA | 0.0323 ± 0.0068 | 0.00826 ± 0.0022 |
| UCCUCCUUACAGCUUGCAUAGUAUUUAGUUA | 0.301 ± 0.014 | 0.011 ± 0.0028 |
| UCCUGGAUGUGCUUGCAUAGUAUUUACUUA | 0.0325 ± 0.0094 | – |
| UCCUGGAUGUCGAAGCAUAGUGUUUAGUUA | 0.0115 ± 0.0044 | 0.00454 ± 0.0019 |
| UCCUGGAUGUCCUUGCAUAGUAUUUAUUA | 0.0219 ± 0.0073 | – |
| UCCUGGUACUGCUUGGAUAGUAUUUAGUUA | 0.179 ± 0.029 | 0.00767 ± 0.0042 |
| UCCUGGAUGAGCUUGCAUAGUAAUUACUUA | 0.00616 ± 0.004 | – |
| UCCUGGAACUGCUUCCAUAGUAUUUAGUUA | 0.074 ± 0.022 | – |
| UCCUGGAUGAGCUUGCAAAGUAUUUUGUUA | 0.0703 ± 0.019 | 0.00392 ± 0.0026 |
| UCCUGGUACAGACUUGCAUAGUAUUUAGUUA | 0.228 ± 0.042 | 0.00755 ± 0.0044 |
